From PubChem
This is a sample that favours compounds with a hit; in the whole collection about 5.7% have one here.
Myeloid diff 2 – induction of myeloid progenitor differentiation, primary screen, cell-based, flow cytometry, MLPCN library. ER-HoxA9 myeloid progenitors, lysozyme-GFP differentiation. calls only at 10 µM. 360,000 tested, 1% active. AID 624256, 2012;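 active = normalized GFP-positive differentiation at or above the plate's own cutoff, the solvent-only control mean plus 3 SD; inconclusive = no clear call, values can overlap the other calls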;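 also: cells exposed to compound for four days before flow analysis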
GRIN3A LBD mod – binders of NR3A ligand-binding domain, primary screen, biophysical, differential scanning fluorimetry, uHTS. Glutamate receptor ionotropic, NMDA 3A (GRIN3A) ligand-binding domain. AID 1259313, 2017. Tm shift relative to glycine control, % at 25 µM. 340,000 tested, 2.5% active. NR3A LBD differential scanning fluorimetry, Tm shift; 0% = protein alone, 100% = glycine-bound protein;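 active = melting temperature shift of at least 10% of the positive control shift, at one fixed dose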
rCAG RNA binder – binders of r(CAG) RNA repeats, primary screen, biochemical, fluorescence; AID 651821, 2012; inhibition, % at 3 µM; r(CAG) RNA repeat, TO-PRO-1 dye displacement fluorescence; 370,000 tested, 1.3% active;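 active = inhibition above the plate cutoff, the mean of all test compounds on that plate plus 3 SD, cut at about 35% in these data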;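 also: 0% = DMSO alone and 100% = 100 µM mitoxantrone as full dye displacement; higher means more dye released from RNA so lower well fluorescence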
MPTP block – mitochondrial permeability transition pore inhibitors, primary screen, biochemical, isolated mouse mitochondria, absorbance; Ca2+ swelling absorbance, 30 min; inhibition, % at 10 µM; AID 602449, 2012; 360,000 tested, 1.4% active;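 active = inhibition of 50% or more, scaled per plate between neutral and stimulator controls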;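 also: 0% = DMSO wells given calcium and 100% = 1 mM EGTA wells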
FAS-TE inh – FAS thioesterase domain inhibitors, primary screen, biochemical, fluorescence intensity, uHTS; 360,000 tested, 0.67% active; inhibition, % at 15 µM; Fatty acid synthase (Homo sapiens), P49327; recombinant FAS-TE, OMFH fluorogenic substrate, fluorescence endpoint;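 active = compounds whose normalised, plate-corrected inhibition of enzyme fluorescence in the single-dose primary screen is 50% or more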;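 also: 0% = DMSO with enzyme and 100% = substrate without enzyme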
An asterisk follows results filed as active.

Results for O=C1CCc2cc(S(=O)(=O)N3CCN(c4ccccc4Cl)CC3)ccc2N1 ?
rCAG RNA binder: 3

What do the screens show for `COc1ccc(S[C@]2(C(=O)N(C)C)CC(=O)N(S(=O)(=O)c3ccc(F)cc3)[C@@H]2c2ccc(OC)cc2)cc1`?
rCAG RNA binder: 11

Results for Cc1ccccc1CSCC(=O)c1c(N)n(C)c(=O)n(C)c1=O ?
Myeloid diff 2: inactive; GRIN3A LBD mod: 11*; rCAG RNA binder: -3; MPTP block: -1; FAS-TE inh: 3

Results for Cc1cc(C)nc(NC(N)=NC2CCCCC2)n1 ?
Myeloid diff 2: active; GRIN3A LBD mod: 2; rCAG RNA binder: 13; MPTP block: 2; FAS-TE inh: -9

How did CCOC(=O)C1CCN(CC(=O)c2c(C)n(C)c3ccc(OC)cc23)CC1 do in these assays?
Myeloid diff 2: inactive; GRIN3A LBD mod: 1; rCAG RNA binder: -1; MPTP block: 0; FAS-TE inh: 1

Results for CC(C)NC(=O)C1(C)CN(S(C)(=O)=O)CC(=O)N1CCc1ccccc1F (stereo not given) ?
Myeloid diff 2: inactive; rCAG RNA binder: 1; MPTP block: 0

How did N#C/C(=C\Nc1ccc2cn[nH]c2c1)c1nc(-c2ccccc2)cs1 do in these assays?
Myeloid diff 2: inactive; GRIN3A LBD mod: 2; rCAG RNA binder: 11; MPTP block: 3; FAS-TE inh: -4

What do the screens show for `COc1ccc(NC(=O)Nc2cccc3c2O[C@H](CN(C)C(=O)Nc2ccccc2)[C@@H](C)CN([C@H](C)CO)C3=O)cc1`?
Myeloid diff 2: inactive; GRIN3A LBD mod: 1; rCAG RNA binder: 1; MPTP block: -4; FAS-TE inh: 48

How did CCOC(=O)C1=C(C)NC2=C(C(=O)c3ccccc32)C1c1ccc(O)cc1 (stereo not given) do in these assays?
Myeloid diff 2: inactive; GRIN3A LBD mod: -13; rCAG RNA binder: 4; MPTP block: 0; FAS-TE inh: 0

Results for COC(=O)c1cc2c(c3c4cc(OC)ccc4n(S(=O)(=O)c4ccc(F)cc4)c13)C(=O)N(Cc1ccccc1)C2 ?
rCAG RNA binder: 18

How did C#CCOCCOCCOCCNc1nc(N2CCN(C(=O)CCCCCCCCCCNC(=O)[C@H](CCCCN)n3cc(CCCC(=O)O)nn3)CC2)nc(N2CCN(C(=O)CCCCCCCCCCNC(=O)[C@H](CCCN=C(N)N)n3cc(C[C@@H](C)CC)nn3)CC2)n1 do in these assays?
Myeloid diff 2: inactive; GRIN3A LBD mod: 23*; MPTP block: -14; FAS-TE inh: -19

How did O=C(Cc1ccc(NC(=O)C2CCN(C(=O)c3ccccc3)CC2)cc1)Nc1ccc(C(=O)N2CCOCC2)cc1 do in these assays?
Myeloid diff 2: inactive; GRIN3A LBD mod: 0; rCAG RNA binder: 2; MPTP block: 0; FAS-TE inh: -14

Results for Oc1ccccc1CC=NC1CCCCC1 ?
Myeloid diff 2: active; GRIN3A LBD mod: -1; rCAG RNA binder: 0; MPTP block: -1; FAS-TE inh: -2

What do the screens show for `Cc1c(NC(=O)C2CCN(S(=O)(=O)c3ccc(Cl)cc3)CC2)c(=O)n(-c2ccccc2)n1C`?
Myeloid diff 2: inactive; GRIN3A LBD mod: 13*; rCAG RNA binder: -5; MPTP block: 1; FAS-TE inh: -1

How did C=CCn1c(C)cc(-c2csc(NC)n2)c1C do in these assays?
Myeloid diff 2: active; GRIN3A LBD mod: -2; rCAG RNA binder: 6; MPTP block: 8; FAS-TE inh: -121

What do the screens show for `CCN(CC)S(=O)(=O)c1cc([N+](=O)[O-])ccc1N=Nc1c(O)[nH]c2ccccc12`?
Myeloid diff 2: inactive; GRIN3A LBD mod: 18*; rCAG RNA binder: 3; MPTP block: 10; FAS-TE inh: -7

How did COc1cc2c(cc1NC(=O)Nc1cccc(C)c1)oc1ccccc12 do in these assays?
Myeloid diff 2: inactive; GRIN3A LBD mod: 39*; rCAG RNA binder: 6; MPTP block: 18; FAS-TE inh: 16

Results for COc1ccc(CCNC(=O)c2cc3c(=O)n4ccccc4nc3n(CCCN3CCOCC3)c2=N)cc1OC ?
Myeloid diff 2: inactive; GRIN3A LBD mod: 0; rCAG RNA binder: 0; MPTP block: -1; FAS-TE inh: -7

What do the screens show for `COc1cc2c(cc1NC(=O)CSc1nc3ccccc3[nH]1)oc1ccccc12`?
Myeloid diff 2: inactive; GRIN3A LBD mod: 14*; MPTP block: 17; FAS-TE inh: 12

How did COc1cc(/C=C2/C(=O)ON=C2c2ccccc2)ccc1O do in these assays?
Myeloid diff 2: inactive; GRIN3A LBD mod: 11*; rCAG RNA binder: 0; MPTP block: 6; FAS-TE inh: -13

How did CCOC(=O)c1sc2cc([N+](=O)[O-])cc(SCC(C)C)c2c1N do in these assays?
Myeloid diff 2: active; GRIN3A LBD mod: 3; rCAG RNA binder: 3; MPTP block: 1; FAS-TE inh: -2

Results for COc1ccc(/C=N/NC(N)=S)cc1 ?
Myeloid diff 2: inactive; GRIN3A LBD mod: 1; rCAG RNA binder: -1; MPTP block: 2; FAS-TE inh: -4

How did COc1ccc(Br)cc1CNC(=O)CCCc1cn(C)c2ccccc12 do in these assays?
Myeloid diff 2: active; GRIN3A LBD mod: -9; rCAG RNA binder: 4; MPTP block: -1; FAS-TE inh: 17

What do the screens show for `CC1(C)CC(c2nc(-c3ccccc3)cs2)CCS1` (stereo not given)?
Myeloid diff 2: inactive; GRIN3A LBD mod: 10*; rCAG RNA binder: -2; MPTP block: 3; FAS-TE inh: 46

Results for CC(=O)Nc1ccc(OS(=O)(=O)c2ccc(C)cc2C)cc1 ?
Myeloid diff 2: inactive; GRIN3A LBD mod: 16*; rCAG RNA binder: -3; MPTP block: -1; FAS-TE inh: 1

How did Cn1cc(CCOCc2ccccn2)c2ccccc21 do in these assays?
rCAG RNA binder: 4

How did CSc1ncccc1C(=O)Nc1cccc(S(=O)(=O)N2CCCCC2)c1 do in these assays?
Myeloid diff 2: inactive; GRIN3A LBD mod: 2; rCAG RNA binder: 7; MPTP block: -2; FAS-TE inh: 10

What do the screens show for `CCCCn1c(-c2cccs2)nc2nc3ccccc3nc21`?
Myeloid diff 2: inactive; GRIN3A LBD mod: 4; rCAG RNA binder: 3; MPTP block: 5; FAS-TE inh: 14

Results for Cc1ccc(S(=O)(=O)N(C)CC(=O)OCC(=O)NC(c2ccccc2)c2ccccc2)cc1 ?
Myeloid diff 2: inactive; GRIN3A LBD mod: 24*; rCAG RNA binder: -5; MPTP block: 3; FAS-TE inh: 4

Results for Cc1nc(-c2ccccc2)sc1C(=O)Nc1ccccc1F ?
Myeloid diff 2: inactive; GRIN3A LBD mod: 3; rCAG RNA binder: -2; MPTP block: -1; FAS-TE inh: 3

What do the screens show for `Cc1ccc2nc(-c3ccc(NS(=O)(=O)c4ccccc4)cc3)sc2c1`?
Myeloid diff 2: inactive; GRIN3A LBD mod: 28*; rCAG RNA binder: 22; MPTP block: -7; FAS-TE inh: 13

How did CC1CCN(C(=O)CSc2nnc3c(n2)[nH]c2ccccc23)CC1 do in these assays?
Myeloid diff 2: inactive; GRIN3A LBD mod: 0; rCAG RNA binder: 1; MPTP block: -1; FAS-TE inh: -1
